Reference: PubChem BioAssay
Inconclusive results are not listed.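 Rule for the calls, unless noted: active = viability at or below 27.92% in each of two runs, the all-compound median minus 4 SD; inconclusive = no clear call, values can overlap the other calls; inactive = the rest.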

Key:
[1] = S. cerevisiae growth inhibition in permissive medium (OD615), pilot counter-assay for S. cerevisiae lifespan shortening project, permissive growth control (AID 705;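 active = growth inhibition above 25% in both replicates, a cutoff set 3 SD above the mean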); settings: OD615, 24 h, at 10 µM, hits give high values
[2] = S. cerevisiae growth inhibition in restrictive medium, OD615, pilot screen, restrictive growth control, yeast lifespan reduction project (AID 706;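 active = growth inhibition above a set limit, 3 SD over mean compound inhibition, in both replicates, cut at about 43% in these data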;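 note: modified DeaD lifespan yeast strain shifted to restrictive glucose medium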); settings: OD615, 48 h, at 10 µM, hits give high values
[3] = doxorubicin toxicity protection in MRP-1 cells – H69AR cells, CellTiter-Glo, duplicate, MRP-1 activator project, pilot screen (AID 807;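 active = viability increase at or above a cutoff of the median across tested compounds plus 3 SD, cut at about 8.5% in these data, passing the limit was not always enough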;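 note: compound pretreatment 18-22 h then 72 h combined with doxorubicin; 0% = doxorubicin alone and 100% = vehicle without doxorubicin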); settings: H69AR viability with doxorubicin, CellTiter-Glo luminescence; at 10 µM; hits give high values
[4] = viability of HCT116 without oncogenic beta-catenin – human colon tumor cells, pilot screen (AID 823;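 active = cell viability at or below a set limit in both duplicate runs, the limit being the all-compound median minus 4 SD, cut at about 23% in these data, passing the limit was not always enough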;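 note: 0% = wells killed by 20 µM Hyamine and 100% = untreated DMSO cell wells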); settings: HCT116 beta-catenin knockout viability, CellTiter-Glo, 60 h; at 10 µM; hits give low values
[5] = viability of PTEN-null HCT116 cells – cell-based, HCT116 clonal line, CellTiter-Glo, pilot screen (AID 824); settings: HCT116 PTEN-deleted viability, 60 h, at 10 µM, hits give low values;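 note: 0% = 20 µM Hyamine control and 100% = vehicle cell control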
[6] = RAM signaling pathway blockade in yeast – S. cerevisiae, Pdr1DBD-CYC8 efflux-inhibited sensitized strain, primary screen (AID 1298;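 active = RAM network inhibition above 8.4% in each of two replicates, 3 SD over the compound average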;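 note: 0% = DMSO untreated cells without growth and 100% = 10 µM 1-NA-PP1 full growth; higher means more yeast growth rescued from 5-FOA killing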); settings: S. cerevisiae cbk1-as DSE1-URA3 strain, 5-FOA growth OD615, 2 d; at 50 µM; hits give high values

O=C(OCC1COc2ccccc2O1)c1c(F)cccc1F (stereo unspecified)
inactive: growth inhibition [1] -5.97% | growth inhibition [2] -0.835% | viability increase [3] 2.01% | viability [4] 93% | viability [5] 95.8% | RAM network inhibition [6] 7.73%

O=C(CSc1nnc(Cn2c(=O)sc3ccccc32)n1-c1ccccc1)N1CCCC1
inactive: growth inhibition [1] -8.58% | growth inhibition [2] -14.4% | viability increase [3] -1.4% | viability [4] 97.1% | viability [5] 97% | RAM network inhibition [6] 2.12%

COc1ccccc1-c1nc(-c2ccc(Br)cc2)no1
inactive: growth inhibition [1] 4.16% | growth inhibition [2] -2.73% | viability increase [3] -3.88% | viability [4] 84.2% | viability [5] 94.1% | RAM network inhibition [6] 5.02%

Cc1ccc(OCC(=O)Nc2ccc(O)c(-c3nc4ccccc4o3)c2)cc1
inactive: growth inhibition [1] -10% | growth inhibition [2] -14.9% | viability increase [3] -7.57% | viability [4] 38.8% | viability [5] 54% | RAM network inhibition [6] 2.6%

CCOC(=O)C1CCN(S(=O)(=O)C(F)(F)c2nc3ccccc3s2)CC1
inactive: growth inhibition [1] -10.6% | growth inhibition [2] -6.5% | viability increase [3] -2.27% | viability [4] 82.2% | viability [5] 87.5% | RAM network inhibition [6] 5.28%

COc1ccc(-c2nc(-c3cccc(C(F)(F)F)c3)no2)cc1OC
inactive: growth inhibition [1] -2.88% | growth inhibition [2] 1.6% | viability increase [3] -0.18% | viability [4] 99% | viability [5] 93.3% | RAM network inhibition [6] 7.48%

CCn1cc(C(=O)NC2CCCCC2)c(=O)c2cc(S(=O)(=O)N(C)C)ccc21
inactive: growth inhibition [1] -0.125% | growth inhibition [2] 2.4% | viability increase [3] -1.45% | viability [4] 102% | viability [5] 94.7% | RAM network inhibition [6] -1.57%

CN(C)c1nc2ccc(OCCN3CCCCC3)cc2s1
inactive: growth inhibition [1] -10.8% | growth inhibition [2] 0.795% | viability increase [3] -0.48% | viability [4] 93% | viability [5] 94.3% | RAM network inhibition [6] 4.76%

COc1ccc(-c2nc(CS(=O)CC(=O)NCc3ccc(Cl)cc3)c(C)o2)cc1 (stereo unspecified)
inactive: growth inhibition [1] -11.9% | growth inhibition [2] 4.36% | viability increase [3] 0.16% | viability [4] 72.4% | viability [5] 79.9% | RAM network inhibition [6] 7.34%

Cc1cc(Nc2cccc(Cl)c2)n2ncnc2n1
inactive: growth inhibition [1] -2.62% | growth inhibition [2] 7.42% | viability increase [3] -2.08% | viability [4] 95.9% | viability [5] 98.7% | RAM network inhibition [6] 1.67%

Cc1ccccc1-n1c(Cn2c(=O)sc3ccccc32)nnc1SC(C)C
inactive: growth inhibition [1] 5.19% | growth inhibition [2] 6.75% | viability increase [3] -0.49% | viability [4] 84% | viability [5] 78.4% | RAM network inhibition [6] 6.91%

Clc1cc(Br)ccc1OCCOCCN1CCOCC1
inactive: growth inhibition [1] -3.75% | growth inhibition [2] 2.38% | viability increase [3] 0.57% | viability [4] 93.5% | viability [5] 91.7% | RAM network inhibition [6] 0.08%

Cn1c(=O)[nH]c(=O)c2c1nc(Sc1ccccc1)n2CCc1ccccc1
inactive: growth inhibition [1] -4.23% | growth inhibition [2] -5.96% | viability increase [3] -5.18% | viability [4] 91.6% | viability [5] 69.2% | RAM network inhibition [6] 7.53%

Cc1ccc(Nc2ncnc3nc[nH]c23)cc1Cl
inactive: growth inhibition [1] 1.92% | growth inhibition [2] 31.3% | viability increase [3] -1.76% | viability [4] 105% | viability [5] 90.8% | RAM network inhibition [6] 4.7%

CCOc1ccc(-n2nnc3c(=O)n(CC(=O)c4ccccc4)cnc32)cc1
inactive: growth inhibition [1] -2.31% | growth inhibition [2] 1.56% | viability increase [3] 0.38% | viability [4] 101% | viability [5] 97% | RAM network inhibition [6] 3.09%

Cc1nnc(NC(=O)CSc2nnc(Cc3cccn3C)n2-c2cccc(C)c2C)s1
inactive: growth inhibition [1] 6.78% | growth inhibition [2] 31% | viability increase [3] -0.56% | viability [4] 100% | viability [5] 87.2% | RAM network inhibition [6] -0.2%

O=C(NCc1ccccc1Cl)C1CCN(C(=O)c2sccc2-n2cccc2)CC1
inactive: growth inhibition [1] -17.6% | growth inhibition [2] -12% | viability increase [3] -2.65% | viability [4] 99.2% | viability [5] 86.8% | RAM network inhibition [6] 8.69%

COc1ccc(C)cc1NS(=O)(=O)c1cccc2nonc12
inactive: growth inhibition [1] -8.6% | growth inhibition [2] -10.6% | viability increase [3] -3.24% | viability [4] 95.8% | viability [5] 94.3% | RAM network inhibition [6] 4.42%

CSc1cccc(NS(=O)(=O)c2ccc3c(c2)oc(=O)n3C)c1
inactive: growth inhibition [1] -0.15% | growth inhibition [2] 7.23% | viability increase [3] -1.75% | viability [4] 85.3% | viability [5] 81% | RAM network inhibition [6] 4.49%

Cc1ccc(C)c2[nH]c(=O)c(CCNC(=O)c3cc4ccccc4o3)cc12
inactive: growth inhibition [1] -2.5% | growth inhibition [2] -11.6% | viability increase [3] 1.81% | viability [4] 95.4% | viability [5] 91.2% | RAM network inhibition [6] 4.18%

Cn1c(Cn2c(=O)sc3ccccc32)nnc1SCC(=O)Nc1ccc(F)cc1
inactive: growth inhibition [1] -6.3% | growth inhibition [2] -13.1% | viability increase [3] -0.7% | viability [4] 105% | viability [5] 97.8% | RAM network inhibition [6] 5.95%
